Laboratory results: the supplement of paper PMC11732987, “Enantioselective OTUD7B fragment discovery through chemoproteomics screening and high-throughput optimisation” (Communications Chemistry, 2025)

Tests used:
Assay in all cases: log2 ratio of Biotin-Ahx-Ub-VS probe labelling (fragment/DMSO); higher = less target engagement (more negative = stronger competition), active = hit call of the paper (q ≤ 0.05, log2 ratio ≤ -1)
Conditions in all cases: compound concentration: 200 uM; treatment time: 3 h
[1] = target: T1, OTUD6B (UniProt Q8N6M0)
T1 sequence (whole entry): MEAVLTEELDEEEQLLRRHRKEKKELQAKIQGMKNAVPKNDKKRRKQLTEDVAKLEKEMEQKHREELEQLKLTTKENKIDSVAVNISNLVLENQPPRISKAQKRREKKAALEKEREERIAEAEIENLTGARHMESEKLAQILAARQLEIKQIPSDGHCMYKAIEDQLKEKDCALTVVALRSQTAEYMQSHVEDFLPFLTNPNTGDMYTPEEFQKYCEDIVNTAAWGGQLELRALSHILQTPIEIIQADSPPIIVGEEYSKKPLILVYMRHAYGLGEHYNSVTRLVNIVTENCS
Procedure, shortened: (§1)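 The table lists average log2 ratios of fragment over vehicle, from an unpaired t-test on global-median-normalised Spectronaut label-free quantities. Proteins with ≥2 unique peptides were used. Samples were HEK293T lysate (495 µg) treated in triplicate with fragment at 200 µM or vehicle for 3 h, then with Biotin-Ahx-Ub-VS (0.5 µM final) for 1 h, with labelled DUBs NeutrAvidin-enriched and run by diaPASEF LC-MS/MS.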

[2] = target: T2, OTUD7B (UniProt Q6GQQ9)
T2 sequence (whole entry): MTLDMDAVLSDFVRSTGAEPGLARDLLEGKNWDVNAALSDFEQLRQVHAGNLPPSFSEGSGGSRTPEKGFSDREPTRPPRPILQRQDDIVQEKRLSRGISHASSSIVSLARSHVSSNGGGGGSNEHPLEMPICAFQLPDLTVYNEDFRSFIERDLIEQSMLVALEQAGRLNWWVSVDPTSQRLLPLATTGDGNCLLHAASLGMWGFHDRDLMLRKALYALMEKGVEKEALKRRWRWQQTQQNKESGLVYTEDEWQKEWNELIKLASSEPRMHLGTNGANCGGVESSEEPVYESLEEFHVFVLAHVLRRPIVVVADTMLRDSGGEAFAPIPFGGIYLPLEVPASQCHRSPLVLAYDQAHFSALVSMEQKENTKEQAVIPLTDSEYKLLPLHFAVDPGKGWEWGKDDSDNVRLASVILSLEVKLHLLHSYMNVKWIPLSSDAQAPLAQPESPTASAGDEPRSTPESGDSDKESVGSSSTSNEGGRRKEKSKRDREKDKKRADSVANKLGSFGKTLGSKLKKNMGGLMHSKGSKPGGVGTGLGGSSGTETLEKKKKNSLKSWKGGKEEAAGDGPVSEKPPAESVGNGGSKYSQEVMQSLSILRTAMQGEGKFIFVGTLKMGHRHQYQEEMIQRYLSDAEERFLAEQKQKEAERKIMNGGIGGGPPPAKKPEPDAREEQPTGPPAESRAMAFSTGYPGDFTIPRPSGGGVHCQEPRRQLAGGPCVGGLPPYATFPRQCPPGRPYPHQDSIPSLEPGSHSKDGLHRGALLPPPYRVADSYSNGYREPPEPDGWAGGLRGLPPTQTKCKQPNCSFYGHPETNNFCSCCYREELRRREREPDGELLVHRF
Procedure, shortened: as §1

[3] = target: PRPF8 (UniProt Q6P2Q9)
Procedure, shortened: as §1

[4] = target: T3, PSMD7 (UniProt P51665)
T3 sequence (whole entry): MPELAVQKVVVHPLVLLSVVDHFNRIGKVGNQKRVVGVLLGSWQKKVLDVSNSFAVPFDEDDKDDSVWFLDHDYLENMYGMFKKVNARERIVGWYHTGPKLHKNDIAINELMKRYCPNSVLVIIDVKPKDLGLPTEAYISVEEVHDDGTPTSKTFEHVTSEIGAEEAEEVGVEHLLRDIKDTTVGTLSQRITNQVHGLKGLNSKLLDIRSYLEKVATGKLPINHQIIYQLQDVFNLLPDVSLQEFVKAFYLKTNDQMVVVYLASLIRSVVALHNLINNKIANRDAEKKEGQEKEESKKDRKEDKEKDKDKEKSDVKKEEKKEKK
Procedure, shortened: as §1

[5] = target: UCHL1 (UniProt P09936)
Sequence of UCHL1 (P09936 whole entry, looked up): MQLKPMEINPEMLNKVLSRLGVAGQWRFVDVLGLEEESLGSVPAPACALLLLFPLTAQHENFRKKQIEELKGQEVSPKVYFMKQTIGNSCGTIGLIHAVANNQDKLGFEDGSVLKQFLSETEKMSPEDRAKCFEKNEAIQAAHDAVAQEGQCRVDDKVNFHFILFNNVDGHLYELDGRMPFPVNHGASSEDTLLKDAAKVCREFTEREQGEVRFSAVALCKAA
Procedure, shortened: as §1

[6] = target: T4, UCHL3 (UniProt P15374)
T4 sequence (whole entry): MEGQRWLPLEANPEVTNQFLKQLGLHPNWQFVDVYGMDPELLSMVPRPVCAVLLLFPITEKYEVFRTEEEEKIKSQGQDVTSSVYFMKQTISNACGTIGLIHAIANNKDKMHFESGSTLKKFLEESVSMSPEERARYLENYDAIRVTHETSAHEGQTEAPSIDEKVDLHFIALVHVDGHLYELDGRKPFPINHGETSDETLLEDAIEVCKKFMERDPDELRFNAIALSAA
Procedure, shortened: as §1

[7] = target: T5, UCHL5 (UniProt Q9Y5K5)
T5 sequence (whole entry): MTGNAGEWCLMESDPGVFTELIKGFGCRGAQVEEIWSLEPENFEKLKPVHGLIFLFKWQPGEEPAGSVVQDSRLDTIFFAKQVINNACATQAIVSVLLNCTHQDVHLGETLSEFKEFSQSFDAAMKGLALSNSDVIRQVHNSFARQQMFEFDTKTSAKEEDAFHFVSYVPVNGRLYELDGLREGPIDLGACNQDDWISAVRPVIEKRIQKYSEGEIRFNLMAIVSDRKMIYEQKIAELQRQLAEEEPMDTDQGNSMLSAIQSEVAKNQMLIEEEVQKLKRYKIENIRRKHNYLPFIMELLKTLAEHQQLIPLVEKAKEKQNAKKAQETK
Procedure, shortened: as §1

[8] = target: USP10 (UniProt Q14694)
Sequence of USP10 (Q14694 whole entry): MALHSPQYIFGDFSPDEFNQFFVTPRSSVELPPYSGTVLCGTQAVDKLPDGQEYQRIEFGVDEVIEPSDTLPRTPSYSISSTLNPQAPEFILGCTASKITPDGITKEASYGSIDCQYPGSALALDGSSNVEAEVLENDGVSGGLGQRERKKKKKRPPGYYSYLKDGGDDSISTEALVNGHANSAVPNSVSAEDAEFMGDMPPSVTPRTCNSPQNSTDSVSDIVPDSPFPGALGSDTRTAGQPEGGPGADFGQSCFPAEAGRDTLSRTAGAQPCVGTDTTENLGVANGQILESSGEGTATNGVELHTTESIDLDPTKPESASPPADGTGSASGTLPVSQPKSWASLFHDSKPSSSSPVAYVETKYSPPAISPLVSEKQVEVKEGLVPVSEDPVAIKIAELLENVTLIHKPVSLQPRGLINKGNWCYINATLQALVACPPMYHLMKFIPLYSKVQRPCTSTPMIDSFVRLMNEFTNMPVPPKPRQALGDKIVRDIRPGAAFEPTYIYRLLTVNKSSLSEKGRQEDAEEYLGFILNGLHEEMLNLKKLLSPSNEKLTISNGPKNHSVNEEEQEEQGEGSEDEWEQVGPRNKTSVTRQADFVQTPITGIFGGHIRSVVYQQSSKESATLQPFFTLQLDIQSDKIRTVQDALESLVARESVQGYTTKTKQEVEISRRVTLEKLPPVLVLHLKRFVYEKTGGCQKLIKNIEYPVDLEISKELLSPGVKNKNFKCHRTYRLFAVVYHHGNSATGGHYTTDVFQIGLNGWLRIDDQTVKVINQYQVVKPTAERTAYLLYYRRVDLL
Procedure, shortened: as §1

[9] = target: T6, USP15 (UniProt Q9Y4E8)
T6 sequence (whole entry): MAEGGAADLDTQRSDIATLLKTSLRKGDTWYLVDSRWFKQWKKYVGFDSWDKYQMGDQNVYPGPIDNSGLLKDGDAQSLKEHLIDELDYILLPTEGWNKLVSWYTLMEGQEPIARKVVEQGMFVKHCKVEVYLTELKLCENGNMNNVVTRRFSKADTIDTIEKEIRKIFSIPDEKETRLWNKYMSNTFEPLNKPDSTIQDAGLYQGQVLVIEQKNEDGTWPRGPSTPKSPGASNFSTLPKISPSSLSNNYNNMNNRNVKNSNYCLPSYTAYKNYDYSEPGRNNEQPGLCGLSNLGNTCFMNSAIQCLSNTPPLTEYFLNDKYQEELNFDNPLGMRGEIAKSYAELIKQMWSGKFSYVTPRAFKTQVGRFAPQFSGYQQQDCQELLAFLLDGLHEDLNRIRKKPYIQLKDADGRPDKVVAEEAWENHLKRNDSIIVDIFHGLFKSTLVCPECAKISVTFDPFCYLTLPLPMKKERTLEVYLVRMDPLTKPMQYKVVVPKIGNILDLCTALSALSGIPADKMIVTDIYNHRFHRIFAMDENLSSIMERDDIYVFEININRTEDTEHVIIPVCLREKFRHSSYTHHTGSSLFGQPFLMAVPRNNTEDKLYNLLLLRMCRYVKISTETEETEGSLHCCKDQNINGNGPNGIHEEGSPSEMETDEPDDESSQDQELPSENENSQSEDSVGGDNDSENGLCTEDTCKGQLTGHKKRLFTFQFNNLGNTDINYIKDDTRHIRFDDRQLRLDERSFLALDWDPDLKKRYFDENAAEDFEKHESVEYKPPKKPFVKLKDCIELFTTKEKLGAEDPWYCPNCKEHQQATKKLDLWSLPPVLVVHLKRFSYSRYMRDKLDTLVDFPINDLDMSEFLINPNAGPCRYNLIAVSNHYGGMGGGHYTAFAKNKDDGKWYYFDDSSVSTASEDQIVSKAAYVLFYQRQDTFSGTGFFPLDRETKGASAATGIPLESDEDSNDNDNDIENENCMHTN
Procedure, shortened: as §1

[10] = target: USP16 (UniProt Q9Y5T5)
Sequence of USP16 (Q9Y5T5 whole entry, looked up): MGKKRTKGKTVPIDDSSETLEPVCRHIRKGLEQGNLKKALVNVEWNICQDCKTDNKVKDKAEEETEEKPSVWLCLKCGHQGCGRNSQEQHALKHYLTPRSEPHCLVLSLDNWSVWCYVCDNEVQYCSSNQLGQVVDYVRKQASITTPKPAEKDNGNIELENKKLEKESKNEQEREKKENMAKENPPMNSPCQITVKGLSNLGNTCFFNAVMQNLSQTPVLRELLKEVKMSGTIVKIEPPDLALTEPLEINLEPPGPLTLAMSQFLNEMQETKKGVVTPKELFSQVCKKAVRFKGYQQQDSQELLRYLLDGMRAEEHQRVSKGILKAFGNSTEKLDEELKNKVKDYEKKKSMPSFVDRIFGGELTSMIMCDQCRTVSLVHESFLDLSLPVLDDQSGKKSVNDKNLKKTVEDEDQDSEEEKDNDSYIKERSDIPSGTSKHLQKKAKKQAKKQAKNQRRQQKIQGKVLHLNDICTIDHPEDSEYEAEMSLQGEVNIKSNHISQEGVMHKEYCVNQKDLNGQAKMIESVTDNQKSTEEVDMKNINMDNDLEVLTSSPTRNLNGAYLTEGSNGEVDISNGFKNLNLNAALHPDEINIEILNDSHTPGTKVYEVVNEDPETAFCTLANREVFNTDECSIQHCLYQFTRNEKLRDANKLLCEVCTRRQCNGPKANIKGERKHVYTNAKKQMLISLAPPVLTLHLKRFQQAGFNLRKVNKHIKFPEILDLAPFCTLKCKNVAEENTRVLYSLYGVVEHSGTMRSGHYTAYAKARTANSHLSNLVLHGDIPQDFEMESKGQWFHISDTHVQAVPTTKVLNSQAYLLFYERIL
Procedure, shortened: as §1

Measured: log2 ratio of Biotin-Ahx-Ub-VS probe labelling

CC(NC(=O)CCl)c1cccc2ccccc12 (stereo not given)
active: [2] -1.46 | [5] -1.35 | [6] -1.96
inactive: [1] -0.00256 | [3] -0.109 | [4] 0.0463 | [7] -0.585 | [8] -0.00367 | [9] -0.21 | [10] 0.303
